Assay outcomes (PubChem BioAssay)
GALK inhibitor: blocks human galactokinase activity | P51570 | Purified GALK, Kinase-Glo residual ATP luminescence | Potency, µM (series often up to 57.5 µM), actives largely listed as inhibitors | actives 0.007% (n = 270,000) | AID 1868
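Galactose (100 uM) and ATP (35 uM) were turned over by 5 nM GALK for 1 h at RT. Kinase-Glo Plus then converted the remaining ATP into a luminescent signal.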
D1 antagonist: antagonists of human D1 dopamine receptor; P21728; HEK293 TREx D1 cells, calcium flux, dopamine EC80; stronger effect = lower value; activity change, negative = inhibition, % at 10 µM; actives 3.2% (n = 360,000); AID 504652; in the data active = activity change below about -30%
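Tetracycline-induced HEK293 Trex D1 cells, force-coupled to calcium, dye-loaded; compounds added and read 180 s, then EC80 dopamine added and calcium flux tracked kinetically another 180 s.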
D1 ag: activates the human D1 dopamine receptor. P21728. HEK293 T-REx D1 cells, calcium flux, agonist mode. activation, % at 2 µM. actives 1% (n = 360,000). AID 504660; in the data active = activation above about 30%
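Tetracycline-induced HEK293 TREx D1 cells, force-coupled to calcium signalling, were dye-loaded with a no-wash calcium kit. Compound was pin-added after a 10 s baseline. Fluorescence was read kinetically at 1 cycle/s for 180 s, with calcium rises flagged as agonism.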
D1 PAM: enhances dopamine response at the human D1 receptor; HEK293 TREx D1 cells, calcium flux, dopamine EC20 potentiation; potentiation, % at 10 µM; actives 0.036% (n = 360,000); AID 504651; in the data active = potentiation above about 30%
USP2a block: inhibitors of human ubiquitin-specific protease USP2a. O75604. USP2 core, Ub-CHOP2 coupled fluorogenic reporter, 485/531. Potency, µM (highest dose often 38.3 µM), actives largely listed as inhibitors. actives 0.01% (n = 330,000). AID 463254
Target sequence (O75604 whole entry, looked up): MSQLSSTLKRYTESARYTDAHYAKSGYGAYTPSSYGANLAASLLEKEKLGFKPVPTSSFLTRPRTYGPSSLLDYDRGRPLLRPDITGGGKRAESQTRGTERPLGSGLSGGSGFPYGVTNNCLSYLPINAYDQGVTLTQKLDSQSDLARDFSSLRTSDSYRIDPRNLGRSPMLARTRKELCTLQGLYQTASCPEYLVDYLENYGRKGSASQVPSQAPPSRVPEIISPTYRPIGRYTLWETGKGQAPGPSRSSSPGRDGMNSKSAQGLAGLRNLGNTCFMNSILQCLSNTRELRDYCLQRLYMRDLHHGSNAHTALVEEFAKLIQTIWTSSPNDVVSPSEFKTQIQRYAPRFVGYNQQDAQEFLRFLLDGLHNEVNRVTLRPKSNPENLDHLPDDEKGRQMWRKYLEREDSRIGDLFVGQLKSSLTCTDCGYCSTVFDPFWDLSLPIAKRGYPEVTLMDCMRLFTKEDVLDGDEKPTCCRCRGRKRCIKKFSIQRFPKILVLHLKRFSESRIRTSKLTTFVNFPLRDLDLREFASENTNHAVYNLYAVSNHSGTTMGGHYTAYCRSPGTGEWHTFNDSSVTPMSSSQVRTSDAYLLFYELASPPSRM
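USP2 core (10nM final) preincubated 30min RT with compound in 20mM Tris-HCl pH 8.0, 2mM CaCl2, 2mM beta-mercaptoethanol, 0.05% CHAPS; 25nM Ub-CHOP2 plus 25nM reporter substrate added, fluorescence (Ex485/Em531) read after 60min.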
Eya2 inh: blocks the phosphatase activity of human Eya2. Potency, µM (highest dose often 76.9 µM), actives largely listed as inhibitors. O00167. actives 0.006% (n = 330,000). recombinant Eya2, OMFP fluorescence dephosphorylation (OMFP is methylfluorescein phosphate)
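Eya2 protein (added as 0.2 uM solution) was preincubated with compound for 10 min at ambient temperature in 50 mM HEPES pH 7.5, 50 mM NaCl, 5 uM MgCl2, 0.05% BSA, 1 mM DTT. OMFP (added at 50 uM) then reacted 10 min; fluorescence read at 485/525 nm.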
Of the large screens only hits and unclear results are named; the others gave an inactive call; ! = repeats disagree. This is a sample that favours compounds with a hit; in the whole collection about 3.9% have one here. Unless noted, calls follow the shape of the dose curve; as a rule, active = well fitted inhibition curve with a large enough effect; inconclusive = small, poorly fitted or top-dose-only effect, or effect the other way; inactive = flat fitted curve, though single readings scatter.

CSc1nc(N)c(C#N)c(-c2ccc(Cl)cc2)c1C#N	D1 antagonist -32
COC(=O)Cc1cc(=O)[nH]c(/N=C(\N)Nc2ccc(C)cc2C)n1	D1 antagonist -32
COc1cc(N)c(Cc2nccc3cc(OC)c(OC)cc23)cc1OC	none
N#CC(C#N)=C(N)/C(C#N)=C/c1cc(O)c(O)c(O)c1	D1 ag 30.3 (no result: GALK inhibitor)
Nc1cccc2c1C(=O)N(CCOc1ccccc1F)C2=O	none
COc1ccccc1NC(=O)CCn1nc(-c2ccccc2OC)c2c(C)cc(C)nc21	none (no result: GALK inhibitor, USP2a block, Eya2 inh)
C=CCn1c(SCC(=O)/C(C#N)=C(\C)N)nnc1C1CCCCC1	D1 antagonist -75
Cc1c(C(=O)OCC(=O)N2c3ccccc3CC2C)oc2ccccc12 (configuration not stated)	D1 antagonist -65.2
CCN(c1ccc(N=Cc2c(O)n(Cc3ccc(OC)cc3)c(=O)c3ccccc23)cc1)C(C)C	D1 ag 57
NC(=S)n1[nH]c(-c2ccc([N+](=O)[O-])cc2)c(N=Nc2ccccc2[N+](=O)[O-])c1=O	D1 antagonist -51
COc1ccccc1NC(=O)C1=C(C)Nc2nc(SCc3cccc(F)c3)nn2C1c1ccc(C(=O)O)cc1 (configuration not stated)	none (no result: GALK inhibitor)
CC(C)NC(=O)CCn1c(SCc2c(F)cccc2Cl)nc2c(sc3ccccc32)c1=O	none (no result: GALK inhibitor, USP2a block, Eya2 inh)
COc1ccc(F)cc1C(=O)C1CCCN(Cc2c[nH]c3ccccc23)C1 (configuration not stated)	D1 antagonist -43, D1 ag 47
Fc1cccc(Cl)c1CNc1ccc(N2CCCC2)cc1	none
CC1(CC(=O)N/N=C/c2ccc(-c3cccc(C(F)(F)F)c3)o2)OCCO1	D1 antagonist -37
CCOC(=O)C1=C(N)n2c(s/c(=C/c3ccco3)c2=O)=C(C(=O)OC)C1c1ccco1 (configuration not stated)	D1 ag 50
CCOC(=O)c1c(CSc2ccccc2)n(C)c2cc(Br)c(OCC(O)CNC(CO)(CO)CO)cc12 (configuration not stated)	D1 antagonist -47 (no result: GALK inhibitor)
Cc1cccc(NC(=O)c2c(C)cc(C)nc2SCC(=O)c2ccccc2)c1	none (no result: GALK inhibitor, USP2a block, Eya2 inh)
CC(Oc1ccc(Br)cc1)C(=O)Nc1ccncc1 (configuration not stated)	none
COc1ccc(-c2cc(C(F)(F)F)nc(SCC(=O)Nc3cc(C)on3)n2)cc1	none
COc1ccc(N2CCN(c3ncnc4c3cnn4-c3ccc(F)cc3)CC2)cc1	none (no result: GALK inhibitor, USP2a block, Eya2 inh)
O=[N+]([O-])c1ccc(CN2CCN(c3ccc(Cl)cc3)CC2)o1	D1 antagonist -32
O=C(CSc1nc(-c2ccccc2)[nH]c1-c1ccccc1)Nc1ccc2c(c1)OCCO2	none (no result: GALK inhibitor, USP2a block, Eya2 inh)
Cc1ccccc1CNc1ncnc2cc(Cl)ccc12	none
O=C(NCc1ccccc1Cl)c1ccc2c(c1)N(Cc1ccccc1)CCS2	none (no result: GALK inhibitor, USP2a block, Eya2 inh)
O=C(NCCCn1ccnc1)c1ccc(NS(=O)(=O)c2ccc(Cl)c(Cl)c2)cc1	D1 ag 34 (no result: GALK inhibitor)
CCOC(=O)C1C(=O)CC(C)(O)C(C(=O)OCC)C1c1ccc(Br)cc1 (configuration not stated)	D1 antagonist -30
COc1ccc(N2CCN(c3csc4ccccc4c3=O)CC2)cc1	none (no result: GALK inhibitor, USP2a block, Eya2 inh)
COc1cccc(CNC(=O)Cn2c(=O)nc(-c3ccccc3F)c3cc(Cl)ccc32)c1	none (no result: GALK inhibitor, USP2a block, Eya2 inh)
Cc1cccc(N2CCN(C(=O)CCc3c(C)nc4ncnn4c3C)CC2)c1C	none (no result: GALK inhibitor, USP2a block, Eya2 inh)
CCOc1ccc(-c2nnc3ccc(SC(C)C)nn23)cc1	D1 antagonist -42
O=c1[nH]c2ccccc2n1CCCN1CCN(C(c2ccccc2)c2ccccc2)CC1	D1 antagonist -44 (no result: GALK inhibitor)
O=[S+]([O-])(c1ccc2c(c1)OCCO2)N1CCN([S+](=O)([O-])c2ccc(F)cc2Cl)CC1	none (no result: GALK inhibitor, USP2a block, Eya2 inh)
O=C(CCC(=O)N1CCSc2ccccc21)Nc1ccc(F)cc1	none (no result: GALK inhibitor)
COc1ccccc1CNC(=O)C1CCN(c2nc3ccc(Cl)cc3[nH]2)CC1	D1 antagonist -74 (no result: GALK inhibitor, USP2a block, Eya2 inh)
CCS(=O)(=O)c1ncc(Cl)c(C(=O)NCc2ccccc2)n1	D1 antagonist -33 (no result: GALK inhibitor, USP2a block, Eya2 inh)
O=C(CCS(=O)(=O)c1cc2c3c(c1)CCN3C(=O)CC2)NCc1ccc(F)cc1	none (no result: GALK inhibitor, USP2a block, Eya2 inh)
O=C(OCc1ccc([N+](=O)[O-])cc1)C1CC(=O)N(CCc2ccccc2)C1 (configuration not stated)	D1 antagonist -40.2 (no result: GALK inhibitor)
O=C(/C=C/c1ccc([N+](=O)[O-])cc1)c1cccs1	none
O=S(=O)(c1ccc(Cl)cc1)c1nnn2c1nc(N1CCCCC1)c1sccc12	none (no result: GALK inhibitor, USP2a block, Eya2 inh)
CC(=O)c1c(C)[nH]c(C(=O)OCc2nnc(-c3ccccc3)o2)c1C	D1 antagonist -32
Cn1c(=O)c2cc(S(=O)(=O)NC(Cc3ccccc3)C(=O)Nc3ccc(F)cc3)ccc2n(C)c1=O (configuration not stated)	none (no result: GALK inhibitor, USP2a block, Eya2 inh)
COC(=O)c1cc(NC(=O)[C@H](CCS(C)(=O)=O)N2Cc3ccccc3C2=O)cc(C(=O)OC)c1	none (no result: GALK inhibitor, USP2a block, Eya2 inh)
O=C(c1cccc(S(=O)(=O)N2CCOCC2)c1)N(Cc1ccco1)Cc1cccs1	D1 antagonist -56 (no result: GALK inhibitor)
COc1ccc(C2CCCN2C(=S)Nc2cccc(Cl)c2)cc1OC (configuration not stated)	none
COc1cccc(NC(=S)N2CCCC2c2ccc(OC)c(OC)c2)c1 (configuration not stated)	D1 antagonist -61
O=C(NCCc1csc(-c2cccnc2)n1)c1ccccc1	D1 antagonist -47!
Cc1ccc(-n2c(C)nc3c(cnn3-c3ccc(C)c(C)c3)c2=O)cc1C	none
O=[N+]([O-])c1ccc(N2CCN(C(=S)NCc3ccc(Cl)cc3)CC2)cc1	none
Cc1cccc(-c2ccc3ncnc(NCc4cccs4)c3c2)c1	D1 antagonist -46! (no result: GALK inhibitor)
COc1ccc(S(N)(=O)=O)cc1C(=O)OCCCOc1ccc(F)cc1	D1 antagonist -34
O=C(COC(=O)c1ccc(O)cc1O)Nc1ccc2c(c1)OCCO2	none (no result: GALK inhibitor)
COc1cccc(OCCCn2cc(/C=C3/C(=N)N4C=C(C)SC4=NC3=O)c3ccccc32)c1	D1 ag 34.4
CC(CN1c2ccccc2Sc2ccccc21)N(C)C (configuration not stated)	none
CCc1ccc(/C=C2/SC(=S)N(CCC(=O)Nc3cccc(C(=O)O)c3)C2=O)cc1	D1 ag 68
COc1ccc2c(c1)O[C@@H](c1cccc(C(F)(F)F)c1)[C@H](OC(=O)N[C@H]1CCCc3ccccc31)C2=O	none (no result: GALK inhibitor)
CCc1ccc(/C=C2/SC(=S)N(CCCC(=O)Nc3ccccc3C(=O)O)C2=O)cc1	D1 antagonist -32
Cc1ccc(C(=O)CSc2nc(-c3ccccc3)nc3c2CCCC3)cc1C	none (no result: GALK inhibitor, USP2a block, Eya2 inh)
CC(Oc1ccc(Cl)cc1Cl)c1ccnc(N)n1 (configuration not stated)	none
COc1cc(/C=N/NC(=O)CNC(=O)c2ccco2)ccc1O	D1 antagonist -48
